# Screens as filed in PubChem BioAssay.
# NPC1 promoter act: NPC1 promoter activation; Potency, µM (titrated, usually from 9.22 µM), inactives show top-dose activation, hits mostly activators; Huh7 NPC1 promoter luciferase reporter, 24 h; AID 485313; hit rate 2.4% among 320,000; further: % of control where 0% means no effect; nearly all actives have a fitted effect of over 60% in size
#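 Huh7 cells stably carrying NPC1 promoter–luciferase, plated in Opti-MEM with 10% FBS for 2 h, were exposed to compound in DMSO for 24 h at 37 °C; luciferase reagent was added for 10 min and luminescence read.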
# Rab9 promoter act: Rab9 promoter activation; hit rate 2.8% among 320,000; Potency, µM (doses to about 9.22 µM), for inactives: at the top dose activation, negative = inhibition, most hits filed as activators; Huh7 Rab9 promoter-luciferase reporter, luminescence, 24 h; further: % of control where 0% means no effect; nearly all actives have a fitted effect of over 60% in size
#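 Luminescence read-out: Huh7 cells stably expressing Rab9-luciferase, treated 24 h with compound at 37 °C, then lysed with luciferase reagent for 10 min at ambient before reading.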
# FLuc counter: firefly luciferase modulation, counter-screen for miR-21 project; P08659; hit rate 6.9% among 360,000; AID 588342; Potency, µM (highest dose often 57.5 µM), for the others: at the top dose activity change, negative = inhibition, usual class: inhibitors; purified FLuc, Km substrates, luminescence inhibition;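 further: plate controls were vehicle for no effect and reference inhibitor for full effect; nearly all actives have a fitted effect of over 55% in size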
# Target sequence (P08659 whole entry, looked up): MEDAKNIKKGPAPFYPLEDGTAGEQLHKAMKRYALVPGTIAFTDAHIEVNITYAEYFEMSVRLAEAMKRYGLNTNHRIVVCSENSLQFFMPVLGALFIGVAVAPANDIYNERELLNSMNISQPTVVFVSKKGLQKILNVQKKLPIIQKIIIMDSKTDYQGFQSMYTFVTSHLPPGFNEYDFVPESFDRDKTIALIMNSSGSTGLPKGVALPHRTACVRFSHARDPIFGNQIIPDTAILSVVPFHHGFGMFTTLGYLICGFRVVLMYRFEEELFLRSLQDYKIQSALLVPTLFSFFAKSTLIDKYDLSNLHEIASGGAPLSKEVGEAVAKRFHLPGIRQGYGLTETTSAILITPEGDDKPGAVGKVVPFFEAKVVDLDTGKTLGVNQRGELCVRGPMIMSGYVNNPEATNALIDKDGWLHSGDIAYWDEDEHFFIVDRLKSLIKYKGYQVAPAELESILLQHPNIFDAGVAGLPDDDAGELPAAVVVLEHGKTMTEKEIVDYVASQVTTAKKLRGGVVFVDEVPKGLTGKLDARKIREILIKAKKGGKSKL
#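 Biochemical qHTS of compounds, final roughly 60 µM downward over six points, against 10 nM purified firefly luciferase using Km concentrations of substrates (10 uM D-luciferin, 10 uM ATP) in Tris acetate pH 7.5 buffer; luminescence output.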
# SMN2 splice up: enhancers of SMN2 splice variant expression; hit rate 2.8% among 210,000; AID 1458; HEK293 SMN2-luciferase splicing reporter, luminescence, 30-36 h; Potency, µM (top dose mostly 46.1 µM), for the others: at the top dose activity change, positive = activation, usual class: activators; further: % of control where 0% means no effect; nearly all actives have a fitted effect of over 55% in size
#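 qHTS luciferase splicing reporter: luminescence rises when SMN2 exon 7 is included in transfected HEK293 cells. Compound exposure lasted 30-36 h at 37C, with 4.5 mM final sodium butyrate as control, followed by a ONE-Glo read.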
# ELG1 genotoxic: induces genotoxicity in HEK293T cells with luciferase-tagged ELG1. HEK293T ELG1-luciferase reporter, luminescence, 16 h. hit rate 1.3% among 330,000. Potency, µM (highest dose often 46 µM), for the others: at the highest dose activity change, positive = activation, usual class: activators; further: % of control where 0% means no effect; nearly all actives have a fitted effect of over 60% in size
#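 After overnight (16 hr) compound treatment at 37 °C, ELG1-luciferase HEK293T cells were lysed with ONE-Glo; luminescence quantified 30 min later at room temperature.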
# Luc counter: Kinase-Glo luciferase inhibition (counter-screen). Q27757. Kinase-Glo luciferase, ATP luminescence, 8 min. Potency, µM (doses to about 38.3 µM), for the others: at the top dose activity change, negative = inhibition, actives largely listed as inhibitors. hit rate 0.28% among 200,000; further: on the % scale 0 is the no-effect control and ±100 the full control effect; nearly all actives have a fitted effect of over 60% in size
#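 Recombinant Kinase-Glo luciferase, 10 uM ATP (linear range), luciferin; imidazole pH 7.2 / KCl / MgCl2 / Tween / BSA buffer; 8 min RT; luminescence.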
# Numbers without * were called inactive; u = inconclusive; x = not tested or not shown; [ ] = another dose, or the depositor's remark. Shown are actives, neighbours in structure and some others; about 7.5% of the full set was active somewhere. The call rests on the fitted dose curve; in most records, active means well fitted curve in the direction sought with a large enough effect; inconclusive means small, poorly fitted or top-dose-only effect, or another doubt; inactive means no such curve, though single readings can be large; an effect the other way counts as inactive or inconclusive. Potency means the concentration at half of the fitted maximal effect.
SMILES,NPC1 promoter act,Rab9 promoter act,FLuc counter,SMN2 splice up,ELG1 genotoxic,Luc counter
CCSc1ncc(/C=N/Nc2ccc(Cl)cc2)n1C,1.6µM*,2.8µM*,3µM*,20µM*,u,0%
CC1(C(=O)N2CC3(CC(c4cccc(NC(=O)COc5ccc(Cl)cc5)c4)=NO3)C[C@@H]2C(N)=O)CC1 (some centres undefined),3%,0%,21µM*,x,-6%,x
COCCN(C(=S)Nc1ccc(C)cc1)C(C)c1ccco1 (centres undefined),0%,-1%,13µM*,x,1%,x
COc1ccc(N=c2oc3ccccc3cc2C(=O)Nc2ccccn2)cc1OC,u,u,24µM*,10%,u,-14%
Cc1ccc(N2CC(C(=O)Nc3cccnc3)CC2=O)cc1Cl (centres undefined),0%,-6%,-1%,x,-1%,x
CCOc1ccc(NC(=O)CN(C)C(=O)c2cc(-c3ccc(OC)cc3)nc3ccccc23)cc1OCC,-1%,2%,13µM*,x,-27%,x
Cc1ccn2c(C(=O)CSc3ccccc3)c(C)nc2c1,16%,15%,u,25µM*,7%,0%
O=C(N/N=C/c1ccc(F)cc1)c1cc(-c2ccco2)nc2ccccc12,-18%,-4%,3µM*,6%,1%,-4%
NC(=O)CC(NC(=O)c1ccccc1)c1ccc(N2CCc3ccccc3C2)c([N+](=O)[O-])c1 (centres undefined),1%,-1%,0%,x,-5%,x
CN(C)CCOC(=O)NCC12CC3CC(CC(C3)C1)C2,-5%,-1%,1%,x,-5%,x
Cn1ccsc1=NC(=O)c1ccc(Cl)c([N+](=O)[O-])c1,2%,-1%[1.84 µM],u,x,15%,x
COc1ccc(NC(=O)/C=C/c2ccc3c(c2)OCO3)cc1,u,3.2µM*,2.7µM*,18µM*,u,-15%
CC(=O)Nc1ccc(C(=O)NCC2(N3CCCCC3)CCCCC2)cc1,1%,-6%,3%,x,8%,x
COC(=O)c1ccc(C(=O)OC)c(NC(=O)c2cnn3c(C(F)F)cc(-c4ccc(C)cc4)nc23)c1,x,x,3%,7%,x,x
Cc1c(CCC(=O)N2CCC[C@H]2C(=O)O)c(=O)oc2cc3oc4c(c3cc12)CCCC4,19%,-4%,12µM*,x,u,x
CCOc1ccc(C(=O)NCC(=O)OCc2c(F)cccc2Cl)cc1,0%,-1%,u,-1%,0%,1%
c1csc(-c2nc(N3CCCCC3)no2)c1,2.2µM*,1.6µM*,6.7µM*,x,15µM*,x
COc1ccc(/C=N\n2nnc3ccccc32)cc1,0.32µM*,0.22µM*,0.19µM*,0.79µM*,u,-28%
CC1=CN2C(=N)/C(=C/c3ccc(Sc4ccc(C)cc4)o3)C(=O)N=C2S1,7%,-8%,19µM*,2%,1%,3%
CCCc1ccc(C(=O)NNc2ccccc2F)cc1,u,u,17µM*,x,u,x
COCCCNC(=O)CN1C(=O)c2cccnc2Sc2ccccc21,x,x,2%,x,x,x
Cc1ccc(N2C(=O)c3ccccc3NC2c2ccccc2O)cc1 (centres undefined),2.5µM*,0.89µM*,u,x,u,x
COc1ccccc1C(=O)Nc1nc2ccccc2s1,2.2µM*,u,0.11µM*,x,u,x
CCOc1ccccc1NS(=O)(=O)c1c(C)noc1C,3%,2%,-3%,28%,23µM*,-2%
CCCCNC(=S)N1CCN(c2nc3ccccc3s2)CC1,0%,-14%,1%,x,-5%,-1%
Cc1ccc(S(=O)(=O)N(CCc2ccccc2)CC(=O)Nc2cc(C)ccc2C)cc1,x,x,1%,x,x,x
Cc1nn2cc(-c3ccc(Cl)cc3)cnc2c1Cl,3.5µM*,3.2µM*,u,5.6µM*,u,-12%
COc1ccc(CNC(=O)CCN2C(=O)[C@@H]3Cc4ccccc4CN3C2=O)cc1,0%,-6%,0%,x,3%,x
COc1ccc(-c2ccc(C(=O)O)c(=O)[nH]2)cc1,1%,24%,-3%,u,7%,0%
CCC(C)(CC(=O)Nc1nccs1)c1ccccc1 (centres undefined),-1%,-3%,-2%,x,-7%,x
